Inconclusive results are not listed. A call without a number means that no potency is given here. A number with no mark means an inactive call. The source made the active and inactive calls. Calls come from the whole dose curve; as a rule, active = well fitted cell-killing curve with a large enough effect; inconclusive = small, poorly fitted or top-dose-only effect, or effect the other way; inactive = flat fitted curve, though single readings scatter. Where a SMILES comes first, the peptide text is derived from it. [ ]: non-standard residue; d: D form. ξ: configuration not given here. ξLac(3-iPr) = CC(C)CC(O)C(=O)O; NMeV = CN[CH](C(=O)O)C(C)C; βAla = NCCC(=O)O
Assays:
Experiment in all cases: Primary qHTS to identify gynecologic anti-cancer compounds using libraries of approved drugs and bioactive compounds (AID 1345084); note: nearly all actives have a fitted effect of over 55% in size
Conditions in all cases: Gynecologic cancer cell panel viability, ATPlite luminescence, 48 h; series mostly up to 57.5 µM
OV90 = system: OV90
Summary of the method: (§1)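 Luminescence from the ATPlite ATP-monitoring reagent indicates viable cell number; lower signal means cytotoxicity. Cells received compound 16 h after seeding and were exposed for 48 h across five concentrations.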

PA-1 = system: PA-1
Summary of the method: as §1

SKOV3 = system: SKOV3
Summary of the method: as §1

Tov-21-G = system: Tov-21-G
Summary of the method: as §1

Tov112D = system: Tov112D
Summary of the method: as §1
Potency is the fitted concentration of half-maximal effect.

Row | Structure (SMILES) | activity change, negative = cytotoxicity (OV90) | activity change, negative = cytotoxicity (PA-1) | activity change, negative = cytotoxicity (SKOV3) | activity change, negative = cytotoxicity (Tov-21-G) | activity change, negative = cytotoxicity (Tov112D) | Potency (OV90) | Potency (PA-1) | Potency (SKOV3) | Potency (Tov-21-G) | Potency (Tov112D)
1 | C=C(C)C1CCC2(C(=O)O[C@@H]3O[C@H](CO[C@@H]4O[C@H](CO)[C@@H](O)[C@H](O)[C@H]4O)[C@@H](O)[C@H](O[C@@H]4O[C@@H](C)[C@H](O)[C@@H](O)[C@H]4O)[C@H]3O)CCC3(C(=O)O)C(CCC4C5(C)CCC(O)C(C)(C)C5CCC43C)C12 (stereo not given in full) | 15.5% [at 11.6 µM] | -1.76% [at 11.6 µM] | -5.29% [at 11.6 µM] | 9.18% [at 11.6 µM] | 11.4% [at 11.6 µM] | – | – | – | – | –
2 | Cc1nc2ccc(Oc3ccc(F)cc3)cc2c(=O)n1C[C@H]1CCCN(C(C)C)C1 | – | – | – | – | – | inactive | inactive | inactive | inactive | inactive
3 | COc1cc(C(=O)OC[C@@]2(O)CO[C@@H](O[C@H]3[C@H](Oc4ccc(C(=O)O)cc4OC)O[C@H](CO)[C@@H](O)[C@@H]3O)[C@@H]2O)ccc1O | – | – | – | – | – | inactive | inactive | inactive | inactive | inactive
4 | C=C[C@H]1[C@H](O[C@@H]2O[C@H](CO)[C@@H](O)[C@H](O)[C@H]2O)OC=C(C(=O)OC)[C@H]1CCOC(=O)c1cc(O)c(O)c(O)c1 | – | – | – | – | – | inactive | inactive | inactive | inactive | inactive
5 | COc1c2c(c(C)c3c1C(=O)OC3)O[C@@]1(C)CC(O)C(C(C)(C)O)[C@](C)(CCC(=O)O)[C@H]1C2 (stereo not given in full) | – | – | – | – | – | inactive | inactive | inactive | 6.31 µM (active) | inactive
6 | NCCCNc1ccc(Nc2nccc(Nc3cc(C4CC4)[nH]n3)n2)cc1 | – | – | – | – | – | 8.91 µM (active) | 1.12 µM (active) | 7.08 µM (active) | 3.98 µM (active) | 2.82 µM (active)
7 | COC(=O)[C@@]1(c2ccc(C)cc2)C[C@H]1CN1CCC(O)(c2ccccc2)CC1 | – | – | – | – | – | inactive | inactive | inactive | inactive | inactive
8 | COC(=O)C12CCC(C)C(C)C1C1=CCC3C4(C)CCC(OC(C)=O)C(C)(C)C4CCC3(C)C1(C)CC2 (stereo not given) | – | – | – | – | – | inactive | inactive | inactive | inactive | inactive
9 | CC(C)(O)CC(CO)NC(=O)CC(O)CC(=O)Cc1ccccc1 (stereo not given) | – | – | – | – | – | inactive | inactive | inactive | inactive | inactive
10 | CC(C)C(N)C(=O)OCCOCn1cnc2c(=O)[nH]c(N)nc21 (stereo not given) | – | – | – | – | – | inactive | inactive | inactive | inactive | inactive
11 | C=C1C[C@]23C[C@H]1CC[C@H]2[C@@]1(C)CCC[C@@]2(C)C(=O)O[C@@H]([C@@H]3O)[C@@H]12 | – | – | – | – | – | inactive | inactive | inactive | inactive | inactive
12 | C[C@@H]1[C@H]2[C@H](O[C@@H]3O[C@H](CO)[C@@H](O)[C@H](O)[C@H]3O)OC=C(C(=O)O)[C@H]2C[C@@H]1O | – | – | – | – | – | inactive | inactive | inactive | inactive | inactive
13 | CC1C(=O)OCC2=CCN3CCC(OC(=O)C(C)(O)C1(C)O)C23 (stereo not given) | – | – | – | – | – | inactive | inactive | inactive | inactive | inactive
14 | CC(C)(O)/C=C/C1=CC(=O)[C@@](C)(O)C[C@H]1O | – | – | – | – | – | inactive | inactive | inactive | inactive | inactive
15 | CC(C)CC1OC(=O)C2CCCN2C(=O)CCNC(=O)C(Cc2ccccc2)NC(=O)C(C(C)C)N(C)C(=O)C(C(C)C)N(C)C1=O (stereo not given) (cyclo([ξLac(3-iPr)][NMeV][NMeV]F[βAla]P); configuration not given here) | – | – | – | – | – | inactive | inactive | inactive | inactive | inactive
16 | COC(=O)C1=CO[C@@H](O[C@@H]2O[C@H](CO)[C@@H](O)[C@H](O)[C@H]2O)C2C1C(=O)C[C@H]2C (stereo not given in full) | – | – | – | – | – | inactive | inactive | inactive | inactive | inactive
17 | c1cc(OCCCN2CCCCC2)ccc1CN1CCCCC1 | – | – | – | – | – | inactive | inactive | inactive | inactive | inactive
18 | C=C1C(=O)O[C@@H]2C[C@H](C)[C@@]3(O)C=C(C(C)=O)[C@]4(CC3C[C@H]12)C(=O)O[C@H]1C[C@@H](C)C(CCC(C)=O)=CC[C@H]14 (stereo not given in full) | – | – | – | – | – | inactive | inactive | inactive | inactive | inactive
19 | C=C1C(O)C(O)C2(CC3C(C)=CCC4C(C)(CO)CCCC34C)OC2C1O (stereo not given) | – | – | – | – | – | inactive | inactive | inactive | inactive | inactive
20 | CC(C)/C=C1\NC(=O)C(C(C)C)n2c1nc1c(c2=O)C=CC=CO1 (stereo not given) | – | – | – | – | – | inactive | inactive | inactive | inactive | inactive
21 | C=CC/C=C\C/C=C\CCCCCCCc1cccc(O)c1C(=O)O | – | – | – | – | – | inactive | inactive | inactive | inactive | inactive
22 | NC(=O)C(CCC(F)(F)F)N(Cc1ccc(-c2ncon2)cc1F)S(=O)(=O)c1ccc(Cl)cc1 (stereo not given) | – | – | – | – | – | inactive | inactive | inactive | inactive | inactive
23 | Cn1ncnc1COc1nn2c(-c3cc(F)ccc3F)nnc2cc1C(C)(C)C | – | – | – | – | – | inactive | inactive | inactive | inactive | inactive

— PubChem BioAssay (NCATS)
